Several values for one entry are separate records, joined by “and”; a condition that tells them apart may be missing. Equal values may be shown once. Results filed as inconclusive are left out. Activity calls are given as the source filed them. Calls come from the whole dose curve; as a rule, active = well fitted inhibition curve with a large enough effect; inconclusive = small, poorly fitted or top-dose-only effect; inactive = flat fitted curve, though single readings scatter.
Columns and labels:
TAB113 = experiment: qHTS profiling for inhibitors of Plasmodium falciparum proliferation (AID 504749); note: potency is the fitted concentration of half-maximal effect; conditions: P. falciparum in erythrocytes, SYBR Green DNA, 72 h; series mostly up to 28.7 µM
Summary of the method: (§1)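 Quantitative HTS: compounds pinned into medium, infected erythrocytes added (0.3% parasitemia, 2.5% hematocrit), 72 h culture at 37 C under 5% CO2. Saponin/Triton lysis with SYBR Green I, overnight RT, then fluorescence read.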

TAB165 = experiment: as above; conditions: P. falciparum in erythrocytes, SYBR Green DNA, 72 h; series mostly up to 28.7 µM
Summary of the method: as §1

W2 = experiment: as above; conditions: P. falciparum in erythrocytes, SYBR Green DNA, 72 h; series mostly up to 28.7 µM
Summary of the method: as §1

KB-3-1 = experiment: Cytotoxic Profiling of Annotated Libraries Using Quantitative High-Throughput Screening (AID 1296008); conditions: Five cell lines viability, CellTiter-Glo ATP luminescence, 48-72 h; max response: stronger effect = lower value; note: potency is the fitted concentration of half-maximal effect; for max response: % is set by controls: 0 for no effect and ±100 for the full control effect
Summary of the method: (§2)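 Compounds were pin-transferred onto cells and incubated 48 or 72 hr at 37 degree Celsius, 95% humidity. CellTiter-Glo was added, plates sat 10 min at room temperature, then ATP-coupled luminescence was imaged as the viability read-out.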

HEK293 = experiment: as above; conditions: Five cell lines viability, CellTiter-Glo ATP luminescence, 48-72 h; max response: stronger effect = lower value
Summary of the method: as §2

NIH3T3 = experiment: as above; conditions: Five cell lines viability, CellTiter-Glo ATP luminescence, 48-72 h; max response: stronger effect = lower value
Summary of the method: as §2

HaCat [1] = experiment: as above; conditions: Five cell lines viability, CellTiter-Glo ATP luminescence, 48-72 h; max response: stronger effect = lower value
Summary of the method: as §2

HACAT [2] = experiment: qHTS assay to identify novel small-molecules to repurpose for Merkel cell carcinoma treatment (AID 1296009); conditions: MCC and control cell lines, CellTiter-Glo viability, 72 h; at 44.8 µM (top of the series) unless noted
Summary of the method: (§3)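 Viability readout: ATP luminescence (CellTiter-Glo) after 72 hr drug exposure at 37 degree celsius. Dose-response format was 8 points for NPC and 11 points for MIPE; data normalized to in-plate controls.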

HEK293T = experiment: as above; conditions: MCC and control cell lines, CellTiter-Glo viability, 72 h; at 44.8 µM (top of the series) unless noted
Summary of the method: as §3
Note: nearly all actives have a fitted effect of over 60% in size.

NC(N)=NCc1cccc(I)c1
inactive: Potency (TAB113) | Potency (TAB165) | Potency (W2) | max response (KB-3-1) 1.64% and -6.45%

CCN(CC)CCNC(=O)COc1ccc(OC)cc1
inactive: Potency (TAB113) | Potency (TAB165) | max response (HEK293) 4.77% | max response (KB-3-1) 7.84% | max response (NIH3T3) -6.7%

Cc1ccc(S(=O)(=O)NC(=O)NC2CCCC2)cc1
inactive: Potency (TAB113) | Potency (TAB165) | Potency (W2) | max response (HEK293) -5.76% | max response (HaCat [1]) 2.64% | max response (NIH3T3) 3.93%

CC(=O)OC[C@H]1O[C@@H](n2ncc(=O)[nH]c2=O)[C@H](OC(C)=O)[C@@H]1OC(C)=O
active: Potency (HEK293) 0.944 µM
inactive: Potency (TAB165) | Potency (W2) | max response (HaCat [1]) -1.52%

NC(=O)C1(N2CCCCC2)CCN(CCCC(=O)c2ccc(F)cc2)CC1
inactive: Potency (TAB165) | max response (HEK293) -19.7% | outcome (HaCat [1]) | max response (NIH3T3) -2.39% | outcome (HACAT [2])

Nc1ccc(S(=O)(=O)Nc2cnc3ccccc3n2)cc1
inactive: Potency (TAB113) | Potency (TAB165) | Potency (W2) | max response (HEK293) 1.95% | max response (HaCat [1]) -4.06% | max response (KB-3-1) -10.8% | outcome (NIH3T3)

CCOC(=O)[C@H](CCc1ccccc1)N[C@@H](C)C(=O)N1[C@H](C(=O)O)C[C@H]2CCCC[C@@H]21
inactive: Potency (TAB113) | Potency (TAB165) | Potency (W2) | max response (KB-3-1) 8% and -12.5%

COc1ccc(/C=N/NC(=O)c2ccncc2)cc1OC
inactive: Potency (TAB113) | Potency (TAB165) | Potency (W2) | max response (HEK293) -3.6% | outcome (HaCat [1]) | max response (KB-3-1) 0.981% | max response (NIH3T3) -0.709% | outcome (HACAT [2])

CCCCCCCCCCCCOCCOCCOCCOCCOCCOCCOCCOCCOCCO
active: Potency (HEK293) 7.5 µM
inactive: max response (HaCat [1]) 0.283% | max response (NIH3T3) -5.79%

CC(=O)Nc1ccc(OC(=O)c2ccccc2OC(C)=O)cc1
inactive: Potency (TAB113) | Potency (TAB165) | Potency (W2) | outcome (HEK293) | outcome (HaCat [1]) | outcome (NIH3T3) | outcome (HACAT [2]) | outcome (HEK293T)

CN1CCC[C@@H]1CCO[C@](C)(c1ccccc1)c1ccc(Cl)cc1
active: Potency (W2) 13.5 µM | Potency (HEK293) 15 µM | Potency (HaCat [1]) 26.6 µM
inactive: Potency (TAB113) | max response (KB-3-1) -2.14%

Oc1ccccc1C=NCc1ccccc1
inactive: Potency (TAB113) | Potency (TAB165) | Potency (W2) | max response (HEK293) -3.05% | max response (HaCat [1]) -1.46% | max response (KB-3-1) -4.65% | outcome (NIH3T3)

Oc1c(Cl)cc(Cl)c(Cl)c1Cc1c(O)c(Cl)cc(Cl)c1Cl
active: Potency (TAB113) 12.6 µM | Potency (TAB165) 7.94 µM | Potency (HEK293) 8.41 µM

CC(=O)NO
inactive: Potency (TAB113) | Potency (TAB165) | Potency (W2) | max response (HEK293) 1.75% | max response (HaCat [1]) -61% | max response (KB-3-1) 15.6% | max response (NIH3T3) 2.47%

O=C(Nc1ncc([N+](=O)[O-])s1)c1cccs1
active: Potency (HEK293) 15 µM
inactive: Potency (TAB113) | Potency (TAB165) | Potency (W2) | max response (HaCat [1]) -23.3%

C=C[C@H]1CN2CC[C@H]1C[C@H]2[C@H](O)c1ccnc2ccc(OC)cc12
inactive: max response (HaCat [1]) -3.94% | max response (KB-3-1) 4.92% and -14.4% and -25.6% | max response (NIH3T3) -2.33%

Oc1ccc(Cl)cc1Cc1cc(Cl)ccc1O
active: Potency (TAB165) 11.2 µM | Potency (HEK293) 21.1 µM

Cc1cc2c(OCC(CNC(C)(C)C)OC(=O)c3ccccc3)cccc2[nH]1 (stereo not drawn)
active: Potency (W2) 2.13 µM
inactive: Potency (TAB113) | outcome (HEK293) | max response (HaCat [1]) 1.54% | max response (NIH3T3) 2.07% | outcome (HEK293T)

O=c1[nH]c(=O)n([C@H]2C[C@H](O)[C@@H](CO)O2)cc1F
inactive: Potency (TAB113) | Potency (TAB165) | Potency (W2)
active: Potency (HEK293) 0.0299 µM | Potency (HaCat [1]) 0.0084 µM | Potency (NIH3T3) 0.006 µM

CC(=O)Nc1ccc(CC(=O)O)cc1
inactive: Potency (TAB113) | Potency (TAB165) | Potency (W2) | max response (HEK293) 0.0311% | outcome (HaCat [1]) | max response (KB-3-1) -17.4% | max response (NIH3T3) -0.623% | outcome (HACAT [2])

CNCCCCOc1ccccc1Cc1ccccc1
inactive: max response (HaCat [1]) -10% | max response (KB-3-1) 9.62%
active: Potency (W2) 1.35 µM | Potency (HEK293) 15 µM

CN=C(N)NCCC[C@H](N)C(=O)O
inactive: max response (KB-3-1) -24.2% and -3.13% and -1.75%

CCCCCCCCNC(C)C(O)c1ccc(SC(C)C)cc1 (stereo not drawn)
inactive: max response (KB-3-1) 7.32%
active: Potency (TAB113) 0.355 µM | Potency (TAB165) 0.794 µM | Potency (W2) 0.169 µM | Potency (HEK293) 13.3 µM

NS(=O)(=O)c1cc(C(=O)O)cc(N2CCCC2)c1Oc1ccccc1
inactive: Potency (TAB113) | Potency (TAB165) | max response (HEK293) 2.69% | max response (HaCat [1]) -7.61% | max response (KB-3-1) 3.66% | max response (NIH3T3) -1.53%

O=C(O)C1(C(=O)O)CCC1.[NH2-].[NH2-].[Pt+2]
inactive: Potency (TAB113) | Potency (TAB165) | max response (HEK293) 1.14% | max response (HaCat [1]) 1.48% | max response (KB-3-1) 13% | max response (NIH3T3) -2.25%

CO[C@]12C[C@@H](COC(=O)c3cncc(Br)c3)CN(C)[C@@H]1Cc1cn(C)c3cccc2c13
active: Potency (W2) 6.75 µM
inactive: Potency (TAB113) | max response (HEK293) -26.4% | outcome (HaCat [1]) | max response (NIH3T3) 0.842% | outcome (HACAT [2])

CCOC(=O)[C@@](C)(N)Cc1ccc(O)c(O)c1
inactive: outcome (HaCat [1]) | max response (KB-3-1) -9.02% | outcome (HACAT [2])
active: Potency (HEK293) 18.8 µM

O[C@@H](c1cc(C(F)(F)F)nc2c(C(F)(F)F)cccc12)[C@H]1CCCCN1
active: Potency (TAB113) 0.01 µM | Potency (TAB165) 0.0316 µM | Potency (HEK293) 9.44 µM | Potency (KB-3-1) 25.9 µM

Cc1cccc(C)c1NC(=O)CN1CCCC1
inactive: Potency (TAB165) | max response (HEK293) 0.0979% | outcome (HaCat [1]) | max response (KB-3-1) 8.28% | max response (NIH3T3) 1.81% | outcome (HACAT [2])

— PubChem BioAssay (NCATS)
